According to the supplement of paper PMC12067926:
Unmarked numbers belong to inactive results.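 The calls were made as follows: active = growth AUC significantly below the DMSO wells by Dunnett test; inactive = the rest.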

Columns and labels:
Assay in all cases: relative growth (AUC of 72 h growth curve relative to DMSO control, dAUC) (ratio); higher = more growth (less inhibition), active = hit call of the paper
Conditions in all cases: 20 µM
[1] = tested on: Aeromonas 1 (Aeromonas sp. AE235)
Method in brief: (§1)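 Growth was followed as A600, read hourly for 72 h on a plate reader after brief shaking. Isolates from Icelandic stream sediments and Silwood Park soil, and whole sediment communities, were first grown to carrying capacity in Luria–Bertani medium and then diluted 1:100 into 96-well plates with each chemical at 20 µM (1% DMSO). Relative growth (dAUC) is the spline-integrated area under the curve scaled to the mean of the DMSO controls, and the values are averages of three biological replicates.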

[2] = tested on: Aeromonas 2 (Aeromonas sobria)
Method in brief: as §1

[3] = tested on: Aeromonas 3 (Aeromonas popoffii)
Method in brief: as §1

[4] = tested on: Argrobacterium 1 (Agrobacterium sp.)
Method in brief: as §1

[5] = tested on: Arthrobacter 1 (Arthrobacter humicola)
Method in brief: as §1

[6] = tested on: Arthrobacter 2 (Arthrobacter humicola)
Method in brief: as §1

[7] = tested on: Arthrobacter 3 (Arthrobacter sp.)
Method in brief: as §1

[8] = tested on: Community 10
Method in brief: as §1

[9] = tested on: Community 4
Method in brief: as §1

[10] = tested on: Community 6
Method in brief: as §1

[11] = tested on: Community 7
Method in brief: as §1

[12] = tested on: Community 8
Method in brief: as §1

[13] = tested on: Community 9
Method in brief: as §1

[14] = tested on: Flavobacterium 1 (Flavobacterium glaciei)
Method in brief: as §1

[15] = tested on: Flavobacterium 2 (Flavobacterium succinicans)
Method in brief: as §1

[16] = tested on: Hymenobacter 1 (Hymenobacter glaciei)
Method in brief: as §1

[17] = tested on: Microbacterium 1 (Microbacterium arborescens)
Method in brief: as §1

[18] = tested on: Neobacillus 1 (Neobacillus soli)
Method in brief: as §1

[19] = tested on: Oryzobacter 1 (Oryzobacter terrae)
Method in brief: as §1

[20] = tested on: Paenibacillus 1 (Paenibacillus castaneae)
Method in brief: as §1

SMILES	relative growth [1]	relative growth [2]	relative growth [3]	relative growth [4]	relative growth [5]	relative growth [6]	relative growth [7]	relative growth [8]	relative growth [9]	relative growth [10]	relative growth [11]	relative growth [12]	relative growth [13]	relative growth [14]	relative growth [15]	relative growth [16]	relative growth [17]	relative growth [18]	relative growth [19]	relative growth [20]
Fc1ccc([C@]2(Cn3cncn3)O[C@H]2c2ccccc2Cl)cc1 (racemic)	0.946	0.979	0.974	0.985	0.883	0.947	0.856	0.962	0.965	1.05	1.15	1.04	0.984	0.944	0.938	0.943	1.01	0.963	1.13	0.92
Cc1cc(C)c(C2=C(OC(=O)CC(C)(C)C)C3(CCCC3)OC2=O)c(C)c1	1.09	0.978	1.05	1.11	0.927	0.864	0.789	0.848	1.19	0.917	0.932	1.08	1.03	0.346 (active)	0.981	0.896	1.02	1.01	1.16	0.994
O=[N+]([O-])c1cc(C(F)(F)F)c(Cl)c([N+](=O)[O-])c1Nc1ncc(C(F)(F)F)cc1Cl	1.04	0.00203 (active)	0.00448 (active)	0.0123 (active)	0.035 (active)	0.0116 (active)	0.0138 (active)	0.534 (active)	0.614 (active)	0.498 (active)	0.794	0.921	0.34 (active)	0.0154 (active)	0.00437 (active)	0.0968 (active)	0.928	0.169 (active)	0.00855 (active)	0.00404 (active)
CNC(=O)Oc1cccc(/N=C/N(C)C)c1	1	0.973	0.975	0.977	0.93	0.951	1.1	0.8	0.984	0.995	1.15	1.03	1.07	0.984	0.99	0.815	1.02	0.97	1.05	0.96
CCCC1COC(Cn2cncn2)(c2ccc(Cl)cc2Cl)O1 (stereo not given)	0.966	0.949	0.971	0.999	0.991	0.797	0.751	0.868	0.89	0.917	1.08	1	0.862	0.937	0.856	0.937	1.01	0.88	1.1	0.935
COC(=O)N(OC)c1ccccc1COc1ccn(-c2ccc(Cl)cc2)n1	1.04	0.927	0.979	1.04	1.16	1.02	0.903	0.903	0.941	1.03	1.11	1.04	1.09	0.969	0.979	1.08	0.98	1.03	1.17	0.944
COC(=O)Nc1nc2ccccc2[nH]1	1.01	0.956	0.973	0.992	1.04	1.05	1.12	0.869	1.02	0.998	0.965	0.959	1.04	1.13	1	1.01	0.974	1.13	1.07	0.946
COC(=O)N(C(=O)N1CO[C@@]2(C(=O)OC)Cc3cc(Cl)ccc3C2=N1)c1ccc(OC(F)(F)F)cc1	0.96	0.963	0.971	1.03	1	0.972	1.02	0.878	1.03	0.974	1.01	1.02	1.01	1.1	0.979	1.05	1.04	1.03	1.09	0.948
CC1(C(=O)Nc2ccc(O)c(Cl)c2Cl)CCCCC1	0.972	0.983	0.993	0.983	0.846	1.02	0.984	0.827	0.977	0.984	1	0.942	1.1	0.982	0.979	0.654 (active)	0.995	0.99	1.04	0.954
CNC(=O)ON=C(C)SC	0.953	0.974	1.01	0.974	0.962	1.01	0.971	1.14	1.09	1.05	0.999	0.942	1.04	1.03	1.03	1.07	0.999	1.01	0.947	1.07
O=C1C2CC=CCC2C(=O)N1SC(Cl)(Cl)Cl (stereo not given)	0.905	1.01	0.983	0.74 (active)	0.95	0.769	0.919	0.58	0.671	0.614 (active)	0.95	0.794	0.473 (active)	0.948	0.9	0.968	1	0.917	0.991	1.06
O=C(NCCc1ncc(C(F)(F)F)cc1Cl)c1ccccc1C(F)(F)F	0.997	0.977	0.973	1.13	0.873	0.931	1.01	0.806	0.994	0.939	0.935	0.961	1.05	0.987	0.962	0.995	1.02	0.981	1.11	0.935
Cc1cc(C2CC2)nc(Nc2ccccc2)n1	1.01	0.948	1.05	0.93	0.989	0.898	0.542 (active)	0.995	0.978	1	0.89	1.05	0.939	0.951	0.86	1.1	1.05	0.946	1.04	0.619 (active)
O=C(Nc1ccccc1-c1ccc(Cl)cc1)c1cccnc1Cl	1.02	0.995	1.04	0.962	0.891	1.01	0.869	1.05	1.01	1.01	1	1.03	0.999	1.04	1	1.11	1.01	1.06	0.99	1.02
CCOP(=S)(OCC)Oc1nc(Cl)c(Cl)cc1Cl	1.05	1	1.06	0.979	1.04	0.994	1.08	0.928	0.974	0.953	0.998	1.02	1.06	1.05	0.996	1.07	0.991	1.07	1.04	1.04
Cc1c(COC(=O)[C@@H]2[C@H](/C=C(\Cl)C(F)(F)F)C2(C)C)cccc1-c1ccccc1 (racemic)	0.988	0.992	1.05	1.06	1.17	0.833	0.786	0.993	0.998	1.05	1.06	1.1	0.947	0.869	1	1.06	1.05	0.943	1.07	0.975
